Reference: ChEMBL document CHEMBL3988442, “University of Dundee, Small-Polar-MMV Screening Library” (2021)
Among all 69,000 compounds or so, about 950 (1.4%) showed an effect of 50% or more. The entries come from a sample that favours strong results as a whole.

These compounds were tested on Mycobacterium tuberculosis (assay: Cornell M. t heat shock assay; further: in the data most compounds retested in dose-response had high values).
Assay type: functional, organism-based
Design: dose or concentration left out as unconfirmed

SMILES	Percent Effect
COc1ccccc1CN1CC(OC)CN(C(=O)CC(C)C)CC1=O (centres undefined)	-13.24%
CN(C)S(=O)(=O)NCc1cccnc1Oc1ccc(F)cc1F	-13.26%
Cc1nc(NC(C)C)nc2c1CN(Cc1nccn1C)CC2	12.34%
O=C(O)C(F)(F)F.O=C(O)C(F)(F)F.O=C(O)C(F)(F)F.c1cncc(CN2CCC3(COCCN(C4CCOCC4)C3)C2)c1 (centres undefined)	-18.23%
CNC(=O)[C@H]1C[C@@H]2CCN(Cc3ccncc3)C[C@H]2O1.O=C(O)C(F)(F)F.O=C(O)C(F)(F)F	-3.411%
Cl.O=C(Nc1ccc(F)cc1)C(c1ccccc1)N1CCOCC1 (centres undefined)	-22.41%
CN(C)C(=O)CN1CCOCC2(C1)CN(c1ncccn1)CCO2.O=C(O)C(F)(F)F (centres undefined)	-21.69%
CC(=O)NCC(=O)N1Cc2nccn2CC(COc2cccnc2)C1.O=C(O)C(F)(F)F (centres undefined)	-35.06%
COc1ccc2[nH]cc(C(=O)CNc3nc(C)cs3)c2c1.I	4.496%
CC(C)c1cc2c(s1)NC(c1ccccn1)NC2=O (centres undefined)	100.6%
Cc1ccc(N2CC[C@H]3C[C@@H](C(=O)N4CCOCC4)O[C@H]3C2)nn1.O=C(O)C(F)(F)F	9.789%
Cc1cc(=O)[nH]c(-n2nc(C)c(CCC(=O)NCc3ccco3)c2C)n1	61.79%
Cc1sc2nc(CCN)nc(N3CCS(=O)(=O)CC3)c2c1C	12.97%
O=C(NCC1CC2(CO1)CN(Cc1cccs1)C2)C1CCC1.O=C(O)C(F)(F)F (centres undefined)	-27.85%
Cc1cc(NCCNc2cccnc2)nc(-c2ccccc2O)n1	65.56%
O=C(O)C(F)(F)F.c1ccc(N2CCC3(CCCN(c4ncccn4)C3)C2)nc1 (centres undefined)	-26.18%
Cc1nn(C)cc1S(=O)(=O)NCC(c1ccccc1)N1CCCCCC1.Cl (centres undefined)	-15.55%
CC(C)c1nc(CN2CCCCC2)cs1	0.8394%
Cc1cnn(CC2CCCN2CC(=O)NC2CCOCC2)c1 (centres undefined)	-0.7823%
CN(C)[C@@H]1CCN(C(=O)Cc2cccs2)[C@H]1Cc1cnn(C)c1.O=C(O)C(F)(F)F	5.582%
N#CC1=C(N)Nn2c(nnc2-c2ccccc2Br)S1	-17.22%
Cc1ncsc1CN1C[C@H](C(=O)NCC2CC2)[C@@H]2CCO[C@@H]2C1.O=C(O)C(F)(F)F	-4.533%
Cc1[nH]c2ccc(Cl)cc2c1CCNc1ncnc2c1CCNC2	96.99%

SMILES	Percent Effect
FC(F)(F)c1ccccc1CN1CCOC[C@H](Oc2cccnc2)C1	-28.03%
Cc1nc(CN2CCCC2Cn2cncn2)nc2ccccc12 (centres undefined)	19.17%
Br.O=C(CN(C1=NCCCC1)c1ccccc1)c1ccc(OC(F)F)cc1	95.91%
Cc1ncsc1C(=O)NCc1ccnc(OCC(F)(F)F)c1	-36.25%
COC[C@H]1CC[C@@H]2[C@@H](CCN2Cc2ccco2)O1.O=C(O)C(F)(F)F	-6.92%
Cl.Cl.NCC1[C@H]2CN(Cc3ccccc3F)C[C@@H]12 (some centres undefined)	-12.63%
CN(Cc1ccsc1)c1nc(-c2ccccn2)nc2c1CCNCC2	90.45%
CCCn1cc(NC(=O)c2cccc(CN3CC=CC3)c2)nn1	-7.923%
CCCN1C[C@H]2CC[C@@H]1CN(c1nnc(C(C)C)s1)C2	23.85%
COCCN1CCc2c(cnc(-c3ccccc3)c2C(=O)O)C1.O=C(O)C(F)(F)F	-9.252%
Cc1ccc2c(c1)OCCCC2NCc1nccn1CC(C)C (centres undefined)	101.9%
Cc1nnc([C@@]23CCO[C@@H]2CCN(S(=O)(=O)c2ccccc2)C3)o1	53.88%
O=C(O)C(F)(F)F.O=C(O)C(F)(F)F.O=C(O)C(F)(F)F.c1cnn(C[C@@H]2C[C@@H]3CN(CC4CC4)CC[C@@H]3N2c2nccs2)c1	-5.195%
CN(C)C(=O)c1ccc2c(c1)N(C)C(CC(=O)NCc1ccno1)CO2 (centres undefined)	79.27%
O=C(O)C(F)(F)F.O=C(c1ccsc1)N1C[C@H]2CCC[C@@]2(COCc2cccnc2)C1	-16.41%
O=C(NCCCN1CCCC1=O)c1ccc(-n2ccc3ccccc32)s1	22.37%
c1ccc(CN2CCN(c3ccc4nncn4n3)CC2)nc1	6.511%
O=C(c1cc(COc2ccc3c(c2)OCO3)[nH]n1)N1CCOCC1	27.44%
Cc1cc(CN2C[C@H](OCC3CCOCC3)[C@H]3COC[C@H]32)oc1C.O=C(O)C(F)(F)F	5.146%
O=C(NCC1CC1)[C@@H]1C[C@@H]2CCN(Cc3ccoc3)C[C@@H]2O1	-11.78%
Cc1cccc(CN2C[C@@H]3COC[C@]3(COCC(=O)N(C)C)C2)n1.O=C(O)C(F)(F)F.O=C(O)C(F)(F)F	-9.127%
O=c1[nH]c(CCN2CCCC2Cn2cccn2)nc2ccccc12 (centres undefined)	50.72%
CC(C)C1Nc2ccccc2C(=O)N1CC(=O)Nc1nc2c(s1)CCC2 (centres undefined)	-0.3209%

SMILES	Percent Effect
COc1cccc(OCCNCc2ccccc2)c1.O=C(O)C(=O)O	-6.728%
COCCNC(=O)c1ccc2ccc(N(C)CC3CC3)n2c1	24.26%
Cc1nc2ccccc2nc1CN1CCCCC1Cn1cccn1 (centres undefined)	5.148%
Clc1ccc(COCC2CCN(Cc3ccccn3)CC2)cc1.O=C(O)C(=O)O	53.14%
Cc1nnc(N2CC[C@H]3C[C@H](C(=O)N4CCOCC4)O[C@H]3C2)s1.O=C(O)C(F)(F)F	5.897%
Cc1cc2n(n1)CC(CNC1CCN(Cc3ccncc3)CC1)CN2 (centres undefined)	-16.93%
CC(C)c1nnc(N2C[C@@H]3CC[C@H](C2)N(Cc2ccccc2)C3)s1	34.82%
COc1ccc(C2CCCCCN2S(C)(=O)=O)cc1 (centres undefined)	-12.37%
Cc1noc(C2CCN(C(=O)CCNc3ncccn3)CC2)n1	13.08%
CCc1noc(CS(=O)(=O)Cc2nc(Cc3ccccc3)no2)n1	-8.996%
CC(O)CNc1nc(-c2cccnc2)nc2c1CCC2 (centres undefined)	6.387%
O=S(=O)(CCO)CCc1ccccc1Cl	17.45%
Cc1nocc1C(=O)N1CCOC2(COCCN(C(C)C)C2)C1.O=C(O)C(F)(F)F (centres undefined)	1.76%
CC(=O)N1C[C@@H]2CC[C@H](C1)N(S(=O)(=O)c1cc(F)ccc1C)C2	-2.155%
CCN1CCN(C)C(=O)C12CCN(C(=O)Cc1ccccn1)CC2.O=C(O)C(F)(F)F	3.493%
Cc1cccc(CN2C[C@@H]3OCCN(CC(=O)N(C)C)[C@@H]3C2)c1.O=C(O)C(F)(F)F	42.49%
O=C(CO)N1CCC(F)(F)C2(CCN(c3ccccc3)C2)C1.O=C(O)C(F)(F)F (centres undefined)	34.47%
CC(C)n1ccnc1CN1CCOC(CC2CCCCC2)C1 (centres undefined)	50.37%
O=C(CC1CN(Cc2ccccc2)CCO1)NC1CCCC1 (centres undefined)	-14.55%
O=C(NC1CCCN(c2ccc(OC(F)F)cc2)C1)c1cnccn1 (centres undefined)	27.97%
O=C(O)C(F)(F)F.O=C1CC[C@]2(CC[C@@H](NC(=O)NCc3cccnc3)CC2)N1	2.106%
CC(C)NC(=O)[C@@H]1C[C@@H]2CCN(Cc3ccoc3)C[C@H]2O1.O=C(O)C(F)(F)F	43.76%
Cc1cnn(CCNCc2csc(-c3ccc(C(N)=O)cc3)n2)c1	-3.906%

SMILES	Percent Effect
CC1COC2(CCN(C(=O)Cc3ccncc3)CC2)C1.O=C(O)C(F)(F)F (centres undefined)	19.29%
CCc1ccc(C2CCCN2C(=O)NCC(=O)NCC(C)C)o1 (centres undefined)	-12.75%
COCCC(=O)N1CCOCC2(CCN(Cc3cccs3)C2)C1.O=C(O)C(F)(F)F (centres undefined)	-16.95%
Cc1cccc(C(=O)N2C[C@@H]3COC[C@@H](CC(=O)N4CCCC4)[C@@H]3C2)n1.O=C(O)C(F)(F)F	-12.77%
COCCNC(=O)Cn1c(-c2cccc(F)c2)nc(C)c(CCO)c1=O	66.78%
CNC(=O)c1cn(C(C)(C)C)c2ncccc12	4.278%
COc1ccc(CN2C[C@@H]3OCCN(CCN(C)C)[C@@H]3C2)cc1.O=C(O)C(F)(F)F.O=C(O)C(F)(F)F.O=C(O)C(F)(F)F	-21.44%
CC(Cn1cccn1)NCc1csc(-c2ccc3c(c2)OCO3)n1 (centres undefined)	35.45%
COc1ccc(CNCC2CCN(c3ccccc3OC)C2)cc1O (centres undefined)	2.532%
O=S(=O)(CCN1CCOC(Cn2cccn2)C1)C(F)(F)F (centres undefined)	103.2%
CC(C)(CO)NCc1ccc(OCc2ccc3c(c2)OCCO3)cc1.Cl	-22.54%
CC(C)=CCS(=O)(=O)Cc1nc(C(C)C)no1	58.075%
CC(C)CCN1C2(CCN(Cc3nccs3)C2)c2ccccc2S1(=O)=O.O=C(O)C(F)(F)F (centres undefined)	47.98%
c1cncc(-c2ccc3c(c2)CCC32CCNCC2)c1	88.51%
O=C(O)C(F)(F)F.O=C(O)C(F)(F)F.O=C1COC2(CCN(Cc3cccnc3)CC2)CN1	-2.798%
COC(=O)CNC(=O)CC1COc2ccc(C(=O)N(C)C)cc2N1C (centres undefined)	7.778%
O=C(O)C(F)(F)F.O=C(O)C(F)(F)F.O=C(c1ccco1)N1C[C@@H]2OCCN(CCN3CCCC3)[C@@H]2C1	-4.474%
COc1cc(COCC2CCN(Cc3ccccn3)CC2)cc(OC)c1.O=C(O)C(=O)O	-10.83%
CN(C)CCN1C(=O)CCC12CCCN(C(=O)N(C)C)CC2.O=C(O)C(F)(F)F (centres undefined)	-13.38%
CCCNC(c1cccnc1)c1ccc(F)c(C)c1.Cl.Cl (centres undefined)	-18.54%
